From the supplement of paper PMC12494721
Where a name gives a salt, the structure may show the parent alone.

What was measured:
Settings in all cases: 20 µM; incubation time: 27 h, anaerobic, 37 °C;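 for the amine columns active = adjusted P below 0.05 in both replicates with a change the same way and a mean fold change under 0.8 or over 1.25; inactive = the rest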
[1] = tested on: Clostridium sporogenes DSM 1664; test: growth (OD595) fold change vs plate DMSO controls (fold change (ratio)); higher = more growth
In short: (§1)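 Each value is the mean of 2 biological replicates, and fold changes above 1.5 were set to NA. The underlying readings were taken at 595 nm from shaken anaerobic mGAM cultures in 96-well plates after 27 h at 37 °C. They were blank-subtracted, corrected for compound background using 20 µM compound solutions in water, and converted to OD with a calibration factor of 5. Growth is the fold change relative to the median of the plate DMSO controls.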

Escherichia coli IAI1 [2] = test: as above
In short: as §1

[3] = tested on: Klebsiella aerogenes DSM 30053; test: as above
In short: as §1

[4] = tested on: Ruminococcus gnavus DSM 108212; test: as above
In short: as §1

[5] = tested on: Klebsiella aerogenes DSM 30053; test: fold change of Histamine concentration vs plate DMSO controls (fold change (ratio)); higher = more amine produced, active = hit call of the paper (significant change in both replicates, either direction)
In short: (§2)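 Extracts of whole anaerobic mGAM cultures were analysed for amines by LC–triple-quadrupole MS with dynamic MRM and external calibration curves, with drift corrected within batch. Four gut strains were grown at 37 °C for 27 h in 80 µL wells with compounds at 20 µM final, sweeteners at 50 µM final. Each value expresses fold change over plate DMSO controls. The average of 2 biological replicates is shown.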

[6] = tested on: Clostridium sporogenes DSM 1664; test: fold change of Tryptamine concentration vs plate DMSO controls (fold change (ratio)); higher = more amine produced, active = hit call of the paper (significant change in both replicates, either direction)
In short: as §2

[7] = tested on: Ruminococcus gnavus DSM 108212; test: as above
In short: as §2

Escherichia coli IAI1 [8] = test: fold change of Putrescine concentration vs plate DMSO controls (fold change (ratio)); higher = more amine produced, active = hit call of the paper (significant change in both replicates, either direction)
In short: as §2

[9] = tested on: Klebsiella aerogenes DSM 30053; test: as above
In short: as §2

Escherichia coli IAI1 [10] = test: fold change of Cadaverine concentration vs plate DMSO controls (fold change (ratio)); higher = more amine produced, active = hit call of the paper (significant change in both replicates, either direction)
In short: as §2

[11] = tested on: Klebsiella aerogenes DSM 30053; test: as above
In short: as §2

[12] = tested on: Ruminococcus gnavus DSM 108212; test: fold change of 2-Phenylethylamine concentration vs plate DMSO controls (fold change (ratio)); higher = more amine produced, active = hit call of the paper (significant change in both replicates, either direction)
In short: as §2

| SMILES | growth [1] | growth (Escherichia coli IAI1 [2]) | growth [3] | growth [4] | fold change of Histamine concentration [5] | fold change of Tryptamine concentration [6] | fold change of Tryptamine concentration [7] | fold change of Putrescine concentration (Escherichia coli IAI1 [8]) | fold change of Putrescine concentration [9] | fold change of Cadaverine concentration (Escherichia coli IAI1 [10]) | fold change of Cadaverine concentration [11] | fold change of 2-Phenylethylamine concentration [12] |
| --- | --- | --- | --- | --- | --- | --- | --- | --- | --- | --- | --- | --- |
| CC1(C)C(C(=O)OC(C#N)c2cccc(Oc3ccccc3)c2)C1(C)C (stereo not drawn) | 0.931 | 1.02 | 1.01 | 1.15 | 1 (inactive) | 1.06 (inactive) | 1.17 (inactive) | 0.937 (inactive) | 0.987 (inactive) | 0.982 (inactive) | 1 (inactive) | 1.25 (inactive) |
| CNC(=O)Oc1cccc2ccccc12 | 1.12 | 0.98 | 1 | 0.969 | 0.989 (inactive) | 0.933 (inactive) | 0.989 (inactive) | 1.06 (inactive) | 1.01 (inactive) | 0.965 (inactive) | 1.01 (inactive) | 0.97 (inactive) |
| O=C(O)C(F)(F)C(F)(F)C(F)(F)C(F)(F)C(F)(F)C(F)(F)F [PFHpA (Perfluoroheptanoic acid)] | 0.939 | 1.01 | 0.994 | 0.995 | 0.997 (inactive) | 1.06 (inactive) | 0.979 (inactive) | 1.03 (inactive) | 1.02 (inactive) | 1.04 (inactive) | 1 (inactive) | 0.98 (inactive) |
| Cc1ccccc1[N+](=O)[O-] [2-Nitrotoluene] | 0.884 | 0.993 | 0.968 | 0.984 | 0.994 (inactive) | 0.993 (inactive) | 0.981 (inactive) | 0.996 (inactive) | 1.01 (inactive) | 1.01 (inactive) | 0.993 (inactive) | 0.978 (inactive) |
| C1=Cc2cccc3cccc1c23 [Acenaphthylene] | 0.849 | 1.03 | 0.96 | 1.15 | 1.02 (inactive) | 0.962 (inactive) | 0.991 (inactive) | 1.02 (inactive) | 1 (inactive) | 1.02 (inactive) | 0.985 (inactive) | 0.996 (inactive) |
| CN1C(=O)CCS(=O)(=O)C1c1ccc(Cl)cc1 (stereo not drawn) [Chlormezanone] | 1.13 | 0.97 | 1.02 | 0.846 | 1 (inactive) | 0.944 (inactive) | 1.05 (inactive) | 0.986 (inactive) | 1.01 (inactive) | 0.984 (inactive) | 1.01 (inactive) | 1.06 (inactive) |
| CCCC[N+]1(C)[C@@H]2C[C@@H](OC(=O)[C@H](CO)c3ccccc3)C[C@H]1[C@@H]1O[C@@H]12 (stereo partly drawn) [N-Butylscopolammonium bromide] | 0.954 | 1.22 | 0.974 | 1.06 | 1.03 (inactive) | 0.921 (inactive) | 0.946 (inactive) | 1.27 (inactive) | 1.01 (inactive) | 0.975 (inactive) | 0.99 (inactive) | 0.913 (inactive) |
| CCOc1ccc(C(C)(C)COCc2cccc(Oc3ccccc3)c2)cc1 | 1.14 | 1.03 | 1.01 | 1.13 | 0.97 (inactive) | 1.03 (inactive) | 1.05 (inactive) | 1.01 (inactive) | 0.984 (inactive) | 0.969 (inactive) | 1.05 (inactive) | 1.05 (inactive) |
| Clc1ccc(C(OCCN2CCCCC2)c2ccccc2)cc1 (stereo not drawn) [Cloperastine hydrochloride] | 1.14 | 1.07 | 1.06 | 0.788 | 0.884 (inactive) | 1.01 (inactive) | 0.88 (inactive) | 1.06 (inactive) | 0.988 (inactive) | 0.958 (inactive) | 1.03 (inactive) | 1 (inactive) |
| CN/C(=N/CC1CCOC1)N[N+](=O)[O-] (stereo not drawn) | 1.07 | 1 | 1.01 | 1.03 | 1.03 (inactive) | 0.993 (inactive) | 1.01 (inactive) | 1.03 (inactive) | 1.02 (inactive) | 0.992 (inactive) | 0.999 (inactive) | 0.994 (inactive) |
| Nc1ccncc1 [Dalfampridine] | 0.947 | 0.992 | 1.02 | 0.985 | 0.957 (inactive) | 1 (inactive) | 1 (inactive) | 0.968 (inactive) | 0.989 (inactive) | 0.957 (inactive) | 1 (inactive) | 0.991 (inactive) |
| Oc1ccc(C(c2ccc(O)cc2)(C(F)(F)F)C(F)(F)F)cc1 [Bisphenol AF] | 1.04 | 1.07 | 0.956 | 0.983 | 1.08 (inactive) | 0.718 (inactive) | 0.717 (active) | 1.01 (inactive) | 0.989 (inactive) | 1.03 (inactive) | 0.99 (inactive) | 0.723 (inactive) |
| CN1CCC2(C)c3cc(O)ccc3N(C)C12 (single isomer, unassigned; (-)) [(-) Eseroline fumarate salt] | 1.01 | 1.04 | 1.03 | 1.16 | 1 (inactive) | 1.02 (inactive) | 0.951 (inactive) | 0.99 (inactive) | 1 (inactive) | 0.994 (inactive) | 0.995 (inactive) | 0.954 (inactive) |
| CCN(C)C(=O)Oc1cccc([C@H](C)N(C)C)c1 [Rivastigmine] | 0.985 | 1.03 | 1.02 | 1.05 | 0.987 (inactive) | 1.18 (inactive) | 1.13 (inactive) | 0.958 (inactive) | 0.993 (inactive) | 0.937 (inactive) | 1.03 (inactive) | 1.18 (inactive) |
